PubChem BioAssay (NCATS)
Inconclusive results are not listed. Active and inactive are the calls of the source. Unless noted, calls follow the shape of the dose curve; as a rule, active = well fitted curve in the direction sought with a large enough effect; inconclusive = small, poorly fitted or top-dose-only effect, or another doubt; inactive = no such curve, though single readings can be large; an effect the other way counts as inactive or inconclusive.

Assays:
[1] = AP1 Signaling Pathway (AID 357; active = well fitted curve in either direction with a large enough effect, not every such curve was filed as active;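 also: ME-180 reporter cells stimulated with EGF at its EC50 level; % is scaled to controls: 0 for no effect and ±100 for the full control effect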)
In short: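 Beta-lactamase reporter under AP-1 response element, ME-180 background. Stimulus: EC50 EGF. Compound exposure 5 h, 37 °C. Detection: CCF4, 2.5 h RT, 460/530 nm. Values: AC50 from titration.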

[2] = target: Cytochrome P450 1A2 (Homo sapiens) (UniProt P05177); assay: p450-cyp1a2 (AID 410; calls by dose curve;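 also: -100% = full effect of reference inhibitor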)
Sequence of Cytochrome P450 1A2 (Homo sapiens) (P05177 whole entry, looked up): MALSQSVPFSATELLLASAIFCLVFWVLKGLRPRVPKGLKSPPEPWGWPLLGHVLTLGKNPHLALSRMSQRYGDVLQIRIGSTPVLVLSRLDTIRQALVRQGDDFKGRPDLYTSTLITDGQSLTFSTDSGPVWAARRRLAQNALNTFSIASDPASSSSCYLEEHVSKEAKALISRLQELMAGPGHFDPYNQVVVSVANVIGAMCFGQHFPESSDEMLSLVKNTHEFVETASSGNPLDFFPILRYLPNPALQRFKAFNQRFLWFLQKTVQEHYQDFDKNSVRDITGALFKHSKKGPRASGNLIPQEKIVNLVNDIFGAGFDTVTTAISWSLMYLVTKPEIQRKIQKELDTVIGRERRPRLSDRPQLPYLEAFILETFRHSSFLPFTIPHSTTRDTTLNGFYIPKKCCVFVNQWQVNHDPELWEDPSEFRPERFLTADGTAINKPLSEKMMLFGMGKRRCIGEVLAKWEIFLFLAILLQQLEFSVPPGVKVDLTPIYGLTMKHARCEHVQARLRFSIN
In short: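 O-Demethylation of luciferin 6' methyl ether by human CYP1A2 is monitored as luciferase luminescence. Substrate sits at Km (100uM); enzyme is 20nM. Values are scaled to 57 uM furafylline as maximal inhibition.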

[3] = NFAT Signaling Pathway (AID 444; active = well fitted curve in either direction with a large enough effect, not every such curve was filed as active;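 also: carbachol stimulus at about its EC50 of 1 µM final; % is scaled to controls: 0 for no effect and ±100 for the full control effect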); conditions: Jurkat NFAT-bla M1, carbachol, beta-lactamase ratio, 5 h; at 38 µM (top of the series)
In short: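 Jurkat cells carrying an NFAT-driven β-lactamase reporter and co-transfected muscarinic M1 receptor were treated with compound plus carbachol (1 uM final, an EC50 level) for 5 h at 37 °C. CCF4 loading followed for 1 h at RT; 460/530 nm ratio gave %activity.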

[4] = target: Glucocorticoid receptor (Homo sapiens) (UniProt P04150); assay: GR-GFP Redistribution (AID 450;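 active = compounds whose dose series gives a full or clear partial fitted curve of increased nuclear translocation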; also: potency is read from the fitted curve at half-maximal effect); conditions: U2OS GR-GFP nuclear translocation, laser cytometry, 2 h
Sequence of Glucocorticoid receptor (Homo sapiens) (P04150 whole entry, looked up, the tested form may be a part): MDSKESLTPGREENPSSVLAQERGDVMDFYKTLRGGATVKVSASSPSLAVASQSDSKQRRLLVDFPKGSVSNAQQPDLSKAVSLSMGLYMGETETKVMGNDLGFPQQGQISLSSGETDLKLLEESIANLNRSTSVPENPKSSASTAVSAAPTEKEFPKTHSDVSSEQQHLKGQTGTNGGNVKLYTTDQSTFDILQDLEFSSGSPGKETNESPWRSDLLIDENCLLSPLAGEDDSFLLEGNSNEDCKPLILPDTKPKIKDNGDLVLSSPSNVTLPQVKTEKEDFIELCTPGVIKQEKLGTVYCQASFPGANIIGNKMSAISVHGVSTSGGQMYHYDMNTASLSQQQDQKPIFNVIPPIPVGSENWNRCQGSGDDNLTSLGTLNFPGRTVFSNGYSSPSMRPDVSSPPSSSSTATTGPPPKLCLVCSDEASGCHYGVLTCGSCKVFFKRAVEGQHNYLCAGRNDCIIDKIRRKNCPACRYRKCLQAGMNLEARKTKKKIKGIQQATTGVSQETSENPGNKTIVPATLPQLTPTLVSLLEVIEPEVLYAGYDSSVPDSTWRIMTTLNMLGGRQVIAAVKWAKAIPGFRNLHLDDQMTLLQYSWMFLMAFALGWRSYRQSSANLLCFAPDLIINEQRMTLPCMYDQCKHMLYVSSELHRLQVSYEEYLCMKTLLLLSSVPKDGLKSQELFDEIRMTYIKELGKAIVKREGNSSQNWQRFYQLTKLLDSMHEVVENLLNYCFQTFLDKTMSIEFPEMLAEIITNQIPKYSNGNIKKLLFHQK

[5] = target: Glucocorticoid receptor (Homo sapiens) (UniProt P04150); assay: GR-EFC Redistribution (AID 451; calls by dose curve; also: potency is read from the fitted curve at half-maximal effect); conditions: CHO-K1 GR-EFC translocation, beta-gal luminescence, 2 h
In short: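 CHO-K1 cells stably expressing nuclear-localized β-gal enzyme acceptor and GR fused C-terminally to the enzyme donor fragment; ligand-driven nuclear translocation restores β-gal by complementation. Compounds titrated up to 46 uM final, 2 h at 37 °C; luminescence read.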

[6] = target: 3',5'-cyclic-AMP phosphodiesterase 4B (Homo sapiens) (UniProt Q07343); assay: qHTS Assay for Inhibitors of PDE-IV (AID 607; active = well fitted activation curve with a large enough effect in the main read-out, with a control signal flat, not every such curve was filed as active; also: % of control where 0% means no effect)
Sequence of 3',5'-cyclic-AMP phosphodiesterase 4B (Homo sapiens) (Q07343 whole entry, looked up): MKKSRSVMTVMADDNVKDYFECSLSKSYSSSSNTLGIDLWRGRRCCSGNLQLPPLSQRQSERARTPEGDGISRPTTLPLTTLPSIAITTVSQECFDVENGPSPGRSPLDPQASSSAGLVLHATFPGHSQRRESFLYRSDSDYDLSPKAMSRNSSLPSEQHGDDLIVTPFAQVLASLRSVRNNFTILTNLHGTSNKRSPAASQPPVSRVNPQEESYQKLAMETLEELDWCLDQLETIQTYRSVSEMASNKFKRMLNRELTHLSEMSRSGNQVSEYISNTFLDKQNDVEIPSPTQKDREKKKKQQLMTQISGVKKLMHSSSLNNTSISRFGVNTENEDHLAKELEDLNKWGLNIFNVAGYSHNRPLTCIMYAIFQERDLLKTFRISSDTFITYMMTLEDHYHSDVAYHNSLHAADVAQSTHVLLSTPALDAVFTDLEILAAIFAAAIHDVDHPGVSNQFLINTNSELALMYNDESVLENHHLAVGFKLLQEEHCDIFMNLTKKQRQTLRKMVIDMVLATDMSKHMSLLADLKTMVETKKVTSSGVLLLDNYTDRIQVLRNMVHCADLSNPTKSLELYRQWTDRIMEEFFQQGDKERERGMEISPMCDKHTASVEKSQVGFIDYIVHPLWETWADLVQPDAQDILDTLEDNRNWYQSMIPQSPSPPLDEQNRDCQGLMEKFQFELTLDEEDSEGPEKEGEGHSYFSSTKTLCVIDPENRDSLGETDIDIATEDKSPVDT
In short: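 Cell-based read-out of cAMP via a modified cyclic nucleotide-gated channel and membrane potential dye (535/590 nm) in HEK293 cells expressing PDE4 endogenously. Compounds tested up to 22.9 uM final; 100 uM RO 20-1724 reference.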

[7] = qHTS Assay for Identification of Small Molecule Agonists for Thrombopoietin (TPO) Signaling Pathway (AID 917); also: % is scaled to controls: 0 for no effect and ±100 for the full control effect
In short: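 First, Ba/F3 cells with human TPO receptor were held overnight without IL-3. Next, compounds and TPO (26 pM final) were added. After 24 hrs at 37 C, luciferase detection reagent was added and luminescence measured following 10 min at room temperature.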

[8] = target: Muscarinic acetylcholine receptor M1 (Rattus norvegicus) (UniProt P08482); assay: qHTS Assay for Antagonists of Acetylcholine Muscarinic M1 Receptor: Measurement of IP-One Response (AID 944); also: nearly all actives have a fitted effect of over 75% in size
Sequence of Muscarinic acetylcholine receptor M1 (Rattus norvegicus) (P08482 whole entry, looked up): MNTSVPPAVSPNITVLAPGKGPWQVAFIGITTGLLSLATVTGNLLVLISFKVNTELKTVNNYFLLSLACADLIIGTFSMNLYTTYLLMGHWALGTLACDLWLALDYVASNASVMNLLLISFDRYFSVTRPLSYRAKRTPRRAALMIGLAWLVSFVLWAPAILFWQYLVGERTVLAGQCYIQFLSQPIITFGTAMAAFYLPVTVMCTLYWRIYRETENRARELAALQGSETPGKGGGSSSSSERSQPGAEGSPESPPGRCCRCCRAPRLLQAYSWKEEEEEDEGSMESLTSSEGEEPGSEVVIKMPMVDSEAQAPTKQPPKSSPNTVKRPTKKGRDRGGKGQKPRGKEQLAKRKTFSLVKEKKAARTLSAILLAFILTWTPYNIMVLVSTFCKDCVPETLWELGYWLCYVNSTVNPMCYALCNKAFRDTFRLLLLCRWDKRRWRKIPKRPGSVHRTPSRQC
In short: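 Antagonist mode with rat M1 receptor transfected into CHO cells. Compound is added first for 10 min, carbachol at its EC80 follows for 30 min, and lysis reagents then allow TR-FRET detection of accumulated IP1.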

[9] = target: Pyruvate kinase (Leishmania mexicana) (UniProt Q27686); assay: qHTS Validation Assay for Inhibitors of Leishmania Mexicana Pyruvate Kinase (AID 945);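 also: 0% = DMSO only neutral control wells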
Sequence of Pyruvate kinase (Leishmania mexicana) (Q27686 2-499 E452W): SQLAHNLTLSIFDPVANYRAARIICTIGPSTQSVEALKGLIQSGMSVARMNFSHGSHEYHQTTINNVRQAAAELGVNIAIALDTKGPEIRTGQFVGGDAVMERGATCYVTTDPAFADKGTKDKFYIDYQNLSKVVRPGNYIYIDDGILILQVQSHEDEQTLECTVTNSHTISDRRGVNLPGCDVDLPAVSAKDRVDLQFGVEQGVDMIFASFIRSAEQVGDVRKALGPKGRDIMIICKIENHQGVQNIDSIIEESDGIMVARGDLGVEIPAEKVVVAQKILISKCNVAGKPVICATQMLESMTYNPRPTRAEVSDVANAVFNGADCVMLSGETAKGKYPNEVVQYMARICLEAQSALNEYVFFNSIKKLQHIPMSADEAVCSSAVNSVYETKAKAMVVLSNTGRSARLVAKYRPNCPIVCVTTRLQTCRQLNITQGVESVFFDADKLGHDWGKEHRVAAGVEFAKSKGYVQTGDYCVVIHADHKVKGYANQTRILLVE
In short: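 LmPYK E451W 0.2 nM; 0.5 mM PEP, 0.1 mM ADP, 7 mM MgCl2, 50 mM KCl, imidazole pH 7.2, 0.01% Tween 20, 0.05% BSA; 1 h RT; PKLight luminescence; DMSO-normalized.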

[10] = target: Pyruvate kinase PKM (Homo sapiens) (UniProt P14618); assay: qHTS Assay for Activators of Human Muscle Pyruvate Kinase (AID 954; active = well fitted curve in the direction sought with a large enough effect, not every such curve was filed as active;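 also: 0% = uninhibited enzyme and -100% = no enzyme or full thiadiazolimine inhibition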)
Sequence of Pyruvate kinase PKM (Homo sapiens) (P14618 whole entry, looked up): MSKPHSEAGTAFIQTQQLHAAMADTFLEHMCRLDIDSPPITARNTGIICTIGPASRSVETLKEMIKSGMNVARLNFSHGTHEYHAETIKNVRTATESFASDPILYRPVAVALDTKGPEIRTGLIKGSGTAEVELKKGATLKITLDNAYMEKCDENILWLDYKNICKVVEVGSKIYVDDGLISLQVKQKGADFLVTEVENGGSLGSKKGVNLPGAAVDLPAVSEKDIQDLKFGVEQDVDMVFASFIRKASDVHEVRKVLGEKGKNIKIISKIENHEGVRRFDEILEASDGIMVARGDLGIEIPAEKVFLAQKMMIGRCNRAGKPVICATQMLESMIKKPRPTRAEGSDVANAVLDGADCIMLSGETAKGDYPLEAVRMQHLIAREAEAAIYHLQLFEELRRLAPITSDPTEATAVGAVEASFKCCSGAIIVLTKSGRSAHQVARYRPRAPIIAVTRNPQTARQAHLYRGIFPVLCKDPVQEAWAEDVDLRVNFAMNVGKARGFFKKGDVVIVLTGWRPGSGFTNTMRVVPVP
In short: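 ATP production by PKM2 detected via luciferase luminescence after 1 h room-temperature reaction (0.1 nM enzyme, PEP at Km 0.5 mM, ADP 0.1 mM, pH 7.2 imidazole buffer). Inhibition scaled to no-enzyme control; activation referenced to 0.3 nM enzyme wells.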

[11] = target: Alpha-galactosidase (Coffea arabica) (UniProt Q42656); assay: Counterscreen for Glucocerebrosidase Inhibitors: qHTS Assay for Coffee Bean alpha-Galactosidase at pH 4.5 (AID 957);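 also: plate controls were enzyme alone for no effect and no enzyme for full effect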
Sequence of Alpha-galactosidase (Coffea arabica) (Q42656 whole entry, looked up): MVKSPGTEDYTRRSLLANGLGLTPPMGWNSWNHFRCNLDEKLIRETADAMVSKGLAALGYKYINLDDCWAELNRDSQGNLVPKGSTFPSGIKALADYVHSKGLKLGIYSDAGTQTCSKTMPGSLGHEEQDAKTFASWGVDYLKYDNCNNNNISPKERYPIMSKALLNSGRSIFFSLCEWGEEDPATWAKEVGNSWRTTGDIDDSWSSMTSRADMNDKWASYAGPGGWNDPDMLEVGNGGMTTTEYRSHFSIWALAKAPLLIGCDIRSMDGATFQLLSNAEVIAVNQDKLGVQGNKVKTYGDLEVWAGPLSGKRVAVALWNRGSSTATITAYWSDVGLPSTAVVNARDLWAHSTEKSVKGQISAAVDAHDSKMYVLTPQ
In short: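 Enzyme is added first (2 nM final), then compounds titrated from 0.7 nM to 77 uM, then 80 uM 4-methylumbelliferyl alpha-D-galactopyranoside; after 20 min at room temperature a pH 10 NaOH/glycine stop precedes fluorescence reading at 365/440 nm.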

[12] = target: Alpha-galactosidase A (Homo sapiens) (UniProt P06280); assay: Counterscreen for Glucocerebrosidase Inhibitors: qHTS Assay for Human alpha-Galactosidase at pH 4.5 (AID 992); also: 0% is about no effect
Sequence of Alpha-galactosidase A (Homo sapiens) (P06280 whole entry, looked up): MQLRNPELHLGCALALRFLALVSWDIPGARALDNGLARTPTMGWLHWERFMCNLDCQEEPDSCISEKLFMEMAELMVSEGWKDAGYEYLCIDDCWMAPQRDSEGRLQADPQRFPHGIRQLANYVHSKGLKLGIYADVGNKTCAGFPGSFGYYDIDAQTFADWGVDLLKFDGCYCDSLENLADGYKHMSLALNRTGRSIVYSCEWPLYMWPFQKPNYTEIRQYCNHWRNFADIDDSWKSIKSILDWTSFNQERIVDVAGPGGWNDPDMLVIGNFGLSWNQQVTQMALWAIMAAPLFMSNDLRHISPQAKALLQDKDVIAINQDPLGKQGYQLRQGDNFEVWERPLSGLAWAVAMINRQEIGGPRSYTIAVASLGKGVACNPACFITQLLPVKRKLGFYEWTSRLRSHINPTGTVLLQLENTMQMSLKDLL
In short: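 Fluorogenic 1536-well qHTS at pH 4.5 (citrate, Tween-20): 2 nM enzyme, 80 uM 4-MU-alpha-galactoside, 20 min room temperature, NaOH/glycine stop. Titration 0.7 nM to 77 uM, data normalized to no-enzyme and full-activity controls, Hill-fitted AC50.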

[13] = target: alpha-glucosidase (Oryza sativa, rice) (UniProt Q653V4); assay: Counterscreen for Glucocerebrosidase Inhibitors: qHTS Assay for Rice alpha-Glucosidase at pH 5.0 (AID 997);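 also: 0% = full activity with enzyme and -100% = basal without enzyme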
In short: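 Endpoint fluorogenic assay at pH 5.0: compounds (0.7 nM to 77 uM) titrated against 4 nM rice enzyme and 400 uM 4-MU-alpha-glucoside for 20 min at room temperature; NaOH/glycine stop, read ex 365/em 440 nm, Hill-fitted AC50.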

[14] = target: Alpha-galactosidase (Coffea arabica) (UniProt Q42656); assay: Counterscreen for Glucocerebrosidase Inhibitors: qHTS Assay for Coffee Bean alpha-Galactosidase at pH 5.9 (AID 998);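 also: plate controls were uninhibited enzyme for no effect and no-enzyme basal signal for full effect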
In short: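 In 50 mM citric acid pH 5.9 with 0.005% Tween-20, coffee bean enzyme hydrolyses 80 uM 4-MU alpha-D-galactopyranoside over 20 min at RT. Activity is normalized to controls; AC50 comes from Hill-modelled concentration-response data.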

[15] = Validation of Assay for Modulators of Lamin A Splicing (AID 1459; active = well fitted curve in the direction sought with a large enough effect in the signal ratio; the % refers to the signal ratio;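 also: cells exposed to compound for two days before reading; 0% is about no effect; ratio rise marks activators and ratio drop marks inhibitors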)
In short: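 S3 HeLa cells stably expressing a lamin A-EGFP splicing minigene and DsRed2 were seeded at 600 cells/well in Opti-MEM with 2% FBS, pin-dosed, and incubated 48 hrs at 37 °C, 5% CO2. Laser-scanning cytometry (488 nm) gave GFP/RFP total intensity ratio.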

[16] = target: DNA repair nuclease/redox regulator APEX1 (Homo sapiens) (UniProt P27695); assay: qHTS Validation Assay for Inhibitors of the Human Apurinic/apyrimidinic Endonuclease 1 (APE1) (AID 1705;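 also: TAMRA fluorescence gain over two minutes as APE1 cuts a quenched THF abasic duplex; % is scaled to controls: 0 for no effect and ±100 for the full control effect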)
Sequence of DNA repair nuclease/redox regulator APEX1 (Homo sapiens) (P27695 whole entry, looked up): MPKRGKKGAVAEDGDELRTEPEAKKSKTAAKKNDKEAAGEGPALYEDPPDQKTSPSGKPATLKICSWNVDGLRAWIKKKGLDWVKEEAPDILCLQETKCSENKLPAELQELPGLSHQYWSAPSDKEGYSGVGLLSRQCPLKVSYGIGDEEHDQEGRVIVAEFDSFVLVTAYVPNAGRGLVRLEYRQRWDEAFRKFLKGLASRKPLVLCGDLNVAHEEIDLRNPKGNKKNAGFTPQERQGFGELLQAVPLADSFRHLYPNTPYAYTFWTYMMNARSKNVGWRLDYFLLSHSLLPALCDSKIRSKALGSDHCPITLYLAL
In short: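 Human APE1 was preincubated with compound for 15 min at room temperature, then 50 nM (final) THF-abasic double-stranded DNA substrate bearing 5'-TAMRA and 3'-BHQ-2 was added. Incision-driven fluorescence rise (ex 525/em 598 nm) was read kinetically.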

[17] = Counterscreen for APE1 Inhibitors: Fluorescent Dye Displacement Validation Assay (AID 1707);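 also: plate controls were ThO with dsDNA and no compound for no effect and ThO without dsDNA for full effect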
In short: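 Counterscreen flags promiscuous DNA binders: compounds displacing ThO from duplex DNA (abasic THF site, 50 nM) reduce 540 nm emission (480 nm excitation). ThO 250 nM final; Tris-HCl pH 7.5 with NaCl, MgCl2 and Tween-20.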

[18] = target: Endonuclease 4 (Escherichia coli (strain K12)) (UniProt P0A6C1); assay: Counterscreen for APE1 Inhibitors: qHTS Validation Assay for Inhibitors of Endonuclease IV (AID 1708); also: % is scaled to controls: 0 for no effect and ±100 for the full control effect
In short: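 Enzyme (2 nM) + compound, 15 min RT; add 50 nM TAMRA/BHQ-2 THF-site dsDNA; kinetic read ex525/em598, 3 reads/60 s; activity = read 3 − read 1. Buffer Tris pH 7.5, 50 mM NaCl, 2 mM MgCl2, DTT, Tween-20.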

[19] = qHTS for differential inhibitors of proliferation of Plasmodium falciparum line 7G8 (AID 1815);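 also: parasite growth measured after three days of incubation; plate controls were vehicle wells for no effect and reference inhibitor wells for full effect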
[20] = qHTS for differential inhibitors of proliferation of Plasmodium falciparum line GB4 (AID 1816); conditions: Potency: Plasmodium falciparum GB4 proliferation inhibition;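 also: parasite growth measured after 72 h incubation; 0% = vehicle DMSO and -100% = reference inhibitor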

COc1cc(CCN)ccc1O
inactive: outcome [1] | Potency [2] | activity change, negative = inhibition [3] 5.48% | Potency [4] > 46 µM | Potency [5] > 46 µM | Potency [6] | outcome [7] | Potency [8] | outcome [9] | outcome [10] | outcome [11] | outcome [12] | outcome [13] | outcome [14] | outcome [15] | Potency [16] | Potency [17] | outcome [18] | Potency [19] | Potency [20]
